The list is not random: actives were taken first. Their share in the collection is about 3.4%.
ADAM17 inh: inhibitors of human ADAM17; P78536; recombinant ADAM17, EDANS/DABCYL FRET peptide cleavage; inhibition, % at 6.95 µM; 0.83% of 370,000 active; AID 720648;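 active means inhibition above the mean of compounds lying between control limits plus 3 SD, set per campaign, cut at about 8.5% in these data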;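 further: 0% = DMSO-only wells as the low control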
PLC-gamma1 inh: inhibitors of human phospholipase C gamma1 | P19174 | purified PLC-gamma1, fluorogenic substrate, fluorescence | inhibition, % at 12.2 µM | 0.84% of 370,000 active | AID 720700; in the data active means inhibition above about 9.5%
sPLA2-III inh: Inhibits HGIII-sPLA2 liposome hydrolysis, primary screen | Q9NZ20 | AID 743126 | QFRET BODIPY PC-A2 liposome hydrolysis, fluorescence | 0.56% of 370,000 active | inhibition, % at 12.2 µM;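 active means inhibition above mean plus 3 SD of compounds lying within the high and low control bounds, cut at about 19% in these data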;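 further: 0% = median of test compound wells and 100% = no enzyme DMSO wells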
ADAM10 inh: inhibitors of human ADAM10. recombinant ADAM10, EDANS/DABCYL FRET peptide cleavage, 3 h. inhibition, % at 7 µM. O14672. 0.62% of 370,000 active;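 active means inhibition above a per-campaign cutoff equal to the mean of compounds falling between control-based bounds plus 3 SD, cut at about 20% in these data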;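 further: 0% = DMSO wells while the 100% control is not disclosed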
PLC-beta3 inh: PLC-beta3 (human) inhibition, primary screen | Purified PLC-beta3, fluorogenic substrate, fluorescence | inhibition, % at 12.2 µM | Q01970 | 0.18% of 370,000 active; in the data active means inhibition above about 11%;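 further: 0% = median of compound wells on plate and 100% = full blocker control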
Target sequence (Q01970 whole entry, looked up): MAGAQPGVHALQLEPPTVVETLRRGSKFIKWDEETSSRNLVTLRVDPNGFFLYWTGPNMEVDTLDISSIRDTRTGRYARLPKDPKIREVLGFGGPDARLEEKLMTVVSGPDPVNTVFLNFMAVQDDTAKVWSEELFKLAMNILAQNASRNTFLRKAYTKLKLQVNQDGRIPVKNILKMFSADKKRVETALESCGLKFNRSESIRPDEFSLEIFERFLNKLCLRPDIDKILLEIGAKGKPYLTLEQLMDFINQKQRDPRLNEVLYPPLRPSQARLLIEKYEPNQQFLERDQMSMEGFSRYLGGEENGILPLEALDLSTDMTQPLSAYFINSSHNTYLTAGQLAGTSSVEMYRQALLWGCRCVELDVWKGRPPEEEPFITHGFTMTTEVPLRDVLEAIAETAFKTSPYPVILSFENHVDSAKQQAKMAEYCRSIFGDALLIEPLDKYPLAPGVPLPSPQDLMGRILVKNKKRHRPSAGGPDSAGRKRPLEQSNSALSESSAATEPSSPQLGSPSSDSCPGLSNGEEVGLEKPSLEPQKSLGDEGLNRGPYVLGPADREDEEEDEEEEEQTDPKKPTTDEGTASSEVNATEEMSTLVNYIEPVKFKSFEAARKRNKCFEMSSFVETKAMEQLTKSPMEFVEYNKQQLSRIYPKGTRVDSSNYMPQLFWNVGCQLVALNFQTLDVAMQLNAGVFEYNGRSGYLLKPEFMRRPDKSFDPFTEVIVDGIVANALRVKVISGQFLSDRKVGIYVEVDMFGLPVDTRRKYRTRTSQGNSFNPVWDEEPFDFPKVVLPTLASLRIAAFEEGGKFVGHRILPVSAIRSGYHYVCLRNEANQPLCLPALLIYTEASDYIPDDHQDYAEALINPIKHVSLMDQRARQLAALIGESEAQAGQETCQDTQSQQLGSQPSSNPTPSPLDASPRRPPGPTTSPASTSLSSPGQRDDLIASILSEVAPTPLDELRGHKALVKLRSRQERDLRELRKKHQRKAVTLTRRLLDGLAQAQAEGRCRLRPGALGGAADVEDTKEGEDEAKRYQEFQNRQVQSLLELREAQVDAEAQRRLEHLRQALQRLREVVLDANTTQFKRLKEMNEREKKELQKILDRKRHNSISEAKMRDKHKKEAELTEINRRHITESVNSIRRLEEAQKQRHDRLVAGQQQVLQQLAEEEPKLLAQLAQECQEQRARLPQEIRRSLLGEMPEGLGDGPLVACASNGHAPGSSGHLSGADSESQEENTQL
KLK7 zymogen act: proKLK7 (human) activation, primary screen. P49862. purified proKLK7, EDANS-DABCYL substrate fluorescence; 100% is mature enzyme control, 0% vehicle. activation, % at 7 µM. 0.9% of 370,000 active. AID 652039;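 active means activation above the mean of all tested compounds plus 3 SD, computed per campaign excluding outliers beyond control limits, cut at about 13% in these data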
hGIII sPLA2 conf: human GIII-sPLA2 inhibition, confirmation | recombinant hGIII-sPLA2, BODIPY PC-A2 QFRET fluorescence | inhibition, % at 12.2 µM | shares compounds with sPLA2-III inh | 34% of 2,000 active;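 active means mean inhibition across triplicates above the hit cutoff set in the earlier primary screen, cut at about 19% in these data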;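 further: 0% = enzyme with DMSO and 100% = DMSO wells lacking enzyme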
BODIPY interf: 535nm fluorescence interference, HGIII-sPLA2 counter-screen; shares compounds with sPLA2-III inh; BODIPY FL product fluorescence interference, QFRET; inhibition, % at 12.2 µM; 8.5% of 2,000 active; AID 743282;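 active means average inhibition above the solvent-only control mean plus 3 SD, cut at about 6% in these data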;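 further: 0% = DMSO with substrate plus product and 100% = DMSO with substrate alone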
BODIPY interf DR: counter-screen for HGIII-sPLA2 inhibitors: 535nm fluorescence interference, dose response | AID 743455 | 240 tested, under 10 active | IC50, µM | BODIPY FL product fluorescence interference, cell-free | shares compounds with sPLA2-III inh;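 active means IC50 at or below 10 µM; inactive means IC50 above 10 µM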
Active calls of the source: *; ! = not confirmed by another sample.

What do the screens show for `CCCCOCCCNC(=O)C[C@@H]1C(=O)N(CCc2ccc(Cl)cc2)C2=CCCCC[C@]21C(=O)OC`?
ADAM17 inh: 2; PLC-gamma1 inh: -1; sPLA2-III inh: -17; ADAM10 inh: 5; PLC-beta3 inh: 1; KLK7 zymogen act: 0

What do the screens show for `CCOC(=O)CCC(NC(=O)CCCC(=O)NC(CCC(=O)OCC)C(=O)OCC)C(=O)OCC` (configuration not stated)?
ADAM17 inh: -2; PLC-gamma1 inh: 4; sPLA2-III inh: 22*; ADAM10 inh: -11; PLC-beta3 inh: -3; KLK7 zymogen act: -1; hGIII sPLA2 conf: 1; BODIPY interf: -6

What do the screens show for `O=C(NC(=S)N1CCN(C/C=C/c2ccccc2)CC1)c1c(F)cccc1F`?
ADAM17 inh: 1; PLC-gamma1 inh: -2; sPLA2-III inh: 27*; ADAM10 inh: 1; PLC-beta3 inh: -4; KLK7 zymogen act: 0; hGIII sPLA2 conf: 24*; BODIPY interf: -2

Results for C[C@@H]1CN([C@@H](C)CO)C(=O)c2cc(NS(C)(=O)=O)ccc2O[C@H]1CN(C)Cc1ccc(Oc2ccccc2)cc1 ?
ADAM17 inh: 1; PLC-gamma1 inh: 1; sPLA2-III inh: -38; ADAM10 inh: 4; PLC-beta3 inh: -2; KLK7 zymogen act: 0

Results for CCOc1ccc(NC(=S)NC(=O)c2c(Cl)cnn2CC)c([N+](=O)[O-])c1 ?
ADAM17 inh: -5; PLC-gamma1 inh: 3; sPLA2-III inh: 22*; ADAM10 inh: -4; PLC-beta3 inh: -1; KLK7 zymogen act: 0; hGIII sPLA2 conf: 20*; BODIPY interf: -2

How did CCn1c(O)c(N=NC(=O)CNC(=O)c2ccco2)c2ccccc21 do in these assays?
ADAM17 inh: 1; PLC-gamma1 inh: -1; sPLA2-III inh: 2; ADAM10 inh: -3; PLC-beta3 inh: 1; KLK7 zymogen act: 0

How did COc1ccc(/C=C2\SC(=O)N(CC(=O)NNC(=O)c3ccccc3O)C2=O)cc1OC do in these assays?
ADAM17 inh: 1; PLC-gamma1 inh: -10; sPLA2-III inh: 21*; ADAM10 inh: -60; PLC-beta3 inh: -5; KLK7 zymogen act: 1; hGIII sPLA2 conf: 17; BODIPY interf: 2

How did Cc1cc(Nc2c(C)n(C)n(-c3ccccc3)c2=O)n2c(nc3ccccc32)c1C#N do in these assays?
ADAM17 inh: -8; PLC-gamma1 inh: -10; sPLA2-III inh: 7; ADAM10 inh: -19; PLC-beta3 inh: -16; KLK7 zymogen act: 0

What do the screens show for `N#Cc1c(CSCC(=O)O)cc(=O)n2c1[nH]c1ccccc12`?
ADAM17 inh: -19; PLC-gamma1 inh: -43; sPLA2-III inh: -2; ADAM10 inh: -57; PLC-beta3 inh: -64; KLK7 zymogen act: 1

What do the screens show for `CCCCNC(=O)O[C@H]1CC[C@@]23CCCN2C(=O)CCC[C@H]3[C@H]1C`?
ADAM17 inh: -4; PLC-gamma1 inh: -2; sPLA2-III inh: -2; ADAM10 inh: -2; PLC-beta3 inh: 1

How did NS(=O)(=O)c1ccc(NC(=S)NC(=O)/C=C/c2cccs2)cc1 do in these assays?
ADAM17 inh: -2; PLC-gamma1 inh: -2; sPLA2-III inh: -1; ADAM10 inh: -3; PLC-beta3 inh: -1; KLK7 zymogen act: 0

What do the screens show for `Cn1c(=O)[nH]c2c(Br)nccc21`?
ADAM17 inh: 1; PLC-gamma1 inh: 2; sPLA2-III inh: 4; ADAM10 inh: 1; PLC-beta3 inh: 3; KLK7 zymogen act: 0

How did O=C(CSC(=S)N1CCCCC1)Nc1ncc2c(n1)CCCC2=O do in these assays?
ADAM17 inh: -7; PLC-gamma1 inh: 6; sPLA2-III inh: 22*; ADAM10 inh: -5; PLC-beta3 inh: 2; KLK7 zymogen act: -1; hGIII sPLA2 conf: 2; BODIPY interf: -7

What do the screens show for `COc1ccc(CN2CCN(c3ccccn3)CC2)c(OC)c1C`?
ADAM17 inh: 2; PLC-gamma1 inh: 0; sPLA2-III inh: 19*!; ADAM10 inh: -4; PLC-beta3 inh: -11; KLK7 zymogen act: 0; hGIII sPLA2 conf: -4; BODIPY interf: -14

Results for CC(NC(=S)NC1CCCCC1)C(c1cccs1)N1CCOCC1 (configuration not stated) ?
ADAM17 inh: -7; PLC-gamma1 inh: -2; sPLA2-III inh: 24*; ADAM10 inh: -3; PLC-beta3 inh: -11; KLK7 zymogen act: 0; hGIII sPLA2 conf: 19; BODIPY interf: -3

Results for Cc1cccc(NC(=S)NC2CC3CCC(C2)N3Cc2ccco2)c1C (configuration not stated) ?
ADAM17 inh: 1; PLC-gamma1 inh: 3; sPLA2-III inh: 11; ADAM10 inh: 4; PLC-beta3 inh: 6; KLK7 zymogen act: 0

What do the screens show for `O=C(NCCCN1CCCC1=O)c1ccc(CNS(=O)(=O)c2ccc(F)cc2)cc1`?
ADAM17 inh: 7; PLC-gamma1 inh: 7; sPLA2-III inh: 72*; ADAM10 inh: 5; PLC-beta3 inh: 9; KLK7 zymogen act: 0; hGIII sPLA2 conf: -1; BODIPY interf: -10

What do the screens show for `Cc1ccc(NC(=O)Cc2cccc(OC(F)(F)F)c2)c(S(=O)(=O)N2CCOCC2)c1`?
ADAM17 inh: 0; PLC-gamma1 inh: -2; sPLA2-III inh: 1; ADAM10 inh: 0; PLC-beta3 inh: 1; KLK7 zymogen act: 0

What do the screens show for `O=C1CCC[C@H]2C[C@H](NCc3ccc(Br)cc3)CC[C@]23CCCN13`?
ADAM17 inh: 0; PLC-gamma1 inh: -2; sPLA2-III inh: 1; ADAM10 inh: 3; PLC-beta3 inh: 1

Results for O=S1(=O)c2ccc(N3CC[C@@H](O)C3)cc2O[C@H]2CCN1C2 ?
ADAM17 inh: -6; PLC-gamma1 inh: 1; sPLA2-III inh: 16; ADAM10 inh: -13; PLC-beta3 inh: -2; KLK7 zymogen act: 0

How did CCOc1ccc(C2OCCC(C)O2)cc1OC (configuration not stated) do in these assays?
ADAM17 inh: 0; PLC-gamma1 inh: -1; sPLA2-III inh: 20*; ADAM10 inh: -27; PLC-beta3 inh: -3; KLK7 zymogen act: 0; hGIII sPLA2 conf: 2; BODIPY interf: -6

How did O=C(NNc1nc(-c2ccccc2)cs1)c1ccc(F)cc1 do in these assays?
ADAM17 inh: 0; PLC-gamma1 inh: -13; sPLA2-III inh: 36*; ADAM10 inh: 5; PLC-beta3 inh: -30; KLK7 zymogen act: 0; hGIII sPLA2 conf: 46*; BODIPY interf: 11*

Results for CC(C)(C)C(=O)NC(=S)Nc1ccc(F)cc1 ?
ADAM17 inh: 0; PLC-gamma1 inh: 4; sPLA2-III inh: 23*; ADAM10 inh: 1; PLC-beta3 inh: 2; KLK7 zymogen act: 0; hGIII sPLA2 conf: 11; BODIPY interf: -4

Screens deposited in PubChem BioAssay by The Scripps Research Institute Molecular Screening Center.
